Pf growth 96h: Primary qHTS for delayed death inhibitors of the malarial parasite plastid, 96 hour incubation. AID 504834, 2011. actives 6.9% (n = 320,000). Potency, µM (doses to about 28.7 µM), inactives show at the highest dose activity change, negative = inhibition, hits mostly inhibitors. P. falciparum luciferase reporter growth, 96 h; also: potency is read from the fitted curve at half-maximal effect; % is scaled to controls: 0 for no effect and ±100 for the full control effect
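96 h incubation, 37 C, 5% CO2, of luciferase-reporter P. falciparum-infected RBCs (2% hematocrit, 0.05% parasitemia final) with test compounds; endpoint luminescence.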
Giardia FBPA inh: qHTS Assay for Inhibitors of Fructose-1,6-bisphosphate Aldolase from Giardia Lamblia | A8B2U2 | purified Giardia FBPA | Potency, µM (titrated, usually from 59.6 µM), inactives show at the highest dose activity, negative = inhibition, usual class: inhibitors | actives 0.71% (n = 290,000); also: potency is read from the fitted curve at half-maximal effect; % is scaled to controls: 0 for no effect and ±100 for the full control effect; nearly all actives have a fitted effect of over 55% in size
Target sequence (A8B2U2 whole entry, looked up): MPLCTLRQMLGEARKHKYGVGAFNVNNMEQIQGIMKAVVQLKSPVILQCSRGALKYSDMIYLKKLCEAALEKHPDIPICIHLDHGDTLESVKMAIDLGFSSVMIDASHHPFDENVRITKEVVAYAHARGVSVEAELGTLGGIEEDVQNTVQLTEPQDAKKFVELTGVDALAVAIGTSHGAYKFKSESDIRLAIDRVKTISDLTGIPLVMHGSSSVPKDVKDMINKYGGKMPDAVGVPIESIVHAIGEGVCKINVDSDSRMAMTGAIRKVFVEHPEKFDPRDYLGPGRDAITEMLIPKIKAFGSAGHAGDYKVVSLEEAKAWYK
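Giardia FBPA (40 nM reagent) was preincubated 10 min at RT with compound (up to 57.5 uM final), then substrate plus GAPDH/TPI/NAD/arsenate coupling system with diaphorase/resazurin was added; resorufin fluorescence (525/598 nm) was read after 20 min.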
Pf growth 48h: Primary qHTS for delayed death inhibitors of the malarial parasite plastid, 48 hour incubation | P. falciparum luciferase growth in erythrocytes, 48 h | Potency, µM (doses to about 28.7 µM), for inactives: top-dose activity change, negative = inhibition, most hits filed as inhibitors | actives 5.9% (n = 310,000) | AID 504832, 2011; also: potency is read from the fitted curve at half-maximal effect; % is scaled to controls: 0 for no effect and ±100 for the full control effect
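Firefly luciferase activity from engineered P. falciparum reports growth; inhibitors lower the luminescent signal. Cultures contained 2% hematocrit erythrocytes at 0.1% final parasitemia.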
NS1 inh: qHTS Assay for Inhibitors of Influenza NS1 Protein Function; Potency, µM (doses to about 46.1 µM), for the others: at the top dose activity, positive = more growth; actives 0.4% (n = 270,000); AID 2326, 2010; calls by dose curve; also: potency is read from the fitted curve at half-maximal effect; actives are rising curves; nearly all actives have a fitted effect of over 50% in size
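OD600 was taken as the measure of yeast growth restored by compound in an NS1-expressing S. cerevisiae strain. Cells had been washed out of glucose medium and diluted 1:100 into galactose -URA medium, pH 6.0.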
Shiga inhibitor: A qHTS for Small Molecule Inhibitors of Shiga Toxin; Vero cells, Shiga toxin protein synthesis inhibition reporter; inhibition, % at 38.7 µM; actives 9.2% (n = 290,000); AID 2315, 2010; in the data active = inhibition mostly above about 28%, no sharp cut-off; inactive = mostly below about 43%; also: 0% is about no effect
Cycloheximide cs: Cycloheximide Counterscreen for Small Molecule Inhibitors of Shiga Toxin; cell reporter, cycloheximide protein synthesis inhibition counterscreen; max response, %; actives 12% (n = 300,000); AID 2314, 2010; in the data active = max response mostly above about 13%, no sharp cut-off; inactive = mostly below about 14%; also: read at 38.3 µM for the half of the compounds with a filed dose; 0% is about no effect
The depositor's hits bear a star; ? = inconclusive; · = not tested or not shown; [ ] = dose if it differs, or a comment. An excerpt weighted towards active compounds, which were near 21% of everything screened. Unless noted, calls follow the shape of the dose curve; as a rule, active = well fitted curve in the direction sought with a large enough effect; inconclusive = small, poorly fitted or top-dose-only effect, or another doubt; inactive = no such curve, though single readings can be large; an effect the other way counts as inactive or inconclusive.

SMILES	Pf growth 96h	Giardia FBPA inh	Pf growth 48h	NS1 inh	Shiga inhibitor	Cycloheximide cs
CCC(=O)N1CCc2cc(Br)cc(S(=O)(=O)N3CCCC(C(=O)O)C3)c21 (stereo unspecified)	26%	·	-11%	5%	1	-5
Cn1nc(C(=O)Nc2nc3ccccc3[nH]2)ccc1=O	0%	-15%	194%	·	84*	46*
O=C(CCCOc1ccccc1)Nc1ncccn1	24%	7%	46%	5%	38*	32*
CC12CCC=CC1C(c1ccc(C(F)(F)F)cc1)N(Cc1ccccc1)C2=O (stereo unspecified)	·	9%	·	·	-14	0
O=C1CC(C(F)(F)C(F)(F)C(F)(F)F)=Nc2ccccc2N1	1%	-1%	-10%	14%	-8	-1
Cc1cccc(C(=O)N2CCN(c3ncnc4c3cnn4-c3ccccc3)CC2)c1	-15%	-3%	9.3µM*	-14%	-3	-2
COC(=O)N1CCC2(CCCN(C(=O)Nc3cccc(C#N)c3)C2)CC1	·	6%	·	·	·	·
O=C(Nc1ccc(F)cc1)c1ccc(S(=O)(=O)NCC2CCCO2)cc1 (stereo unspecified)	-10%	0%	?	-4%	-17	-1
COc1ccc(NC(=O)C2CCCN2S(=O)(=O)c2cccc3cccnc23)c(OC)c1 (stereo unspecified)	10µM*	2%	-7%	-96%	8	1
O=C(NNS(=O)(=O)c1ccccc1)c1csc(-c2cccnc2)n1	?	0%	-10%	4%	-9	-2
COc1cc(/C=C/c2cccc[n+]2C)ccc1OCC(=O)Nc1ccccc1	0%	·	1µM*	-4%	-4	-1
NC(=O)c1ccccc1NS(=O)(=O)c1ccc2c(c1)OCCO2	-3%	20%	·	-2%	-10	-1
CCOc1ccc(NC(=O)c2cccnc2SC)cc1	55%	-5%	68%	·	20	22*
O=C(Nc1nnc(-c2ccco2)o1)C1CC1	?	-17%	-12%	·	18	1
Cc1ccccc1CC(=O)OCC(=O)Nc1ccc(C)c(S(=O)(=O)N2CCCCC2)c1	?	·	10µM*	·	·	·
COC(=O)CN1C(=O)COc2ccc(S(=O)(=O)N3CCOCC3)cc21	9.3µM*	·	-14%	9%	-3	14
Oc1ccc(C(=S)N2CCCCCC2)cc1	?	0%	17%	3%	-3	-1
O=C(c1ccccc1)c1cn(CC(=O)N2CCCC2)c2ccccc12	3.7µM*	0%	·	-3%	-12	-1
O=C(CSc1nc2ccccc2o1)N1CCCC1	42%	-1%	·	-5%	9	13
CC(=O)NC(Cc1cc(C)ccc1C)C(=O)N1CCN(C(=O)Nc2ccc(C(C)=O)cc2)CC1 (stereo unspecified)	·	11%	-11%	?	14	17*
C/C(=N\NC(=O)c1c(C)nc2ccccn12)c1ccc(N2CCOCC2)cc1	4%	-5%	-11%	-6%	42	28*
COc1cccc(NC(=O)c2ncc(Cl)c(Cl)c2Cl)c1	235%	-2%	439%	·	63*	32*
S=C(NCCCN1CCOCC1)Nc1ccc(Cl)c(Cl)c1	17µM*	7%	-11%	11%	-11	-3
CC[C@H](C)[C@H](NC(=O)[C@H](C)NC(=O)CNC(=O)[C@H](CCCN=C(N)N)NC(=O)[C@H](C)NC(=O)[C@H](CC(C)C)NC(=O)[C@H](CCC(=O)O)NC(=O)[C@H](CC(C)C)NC(=O)[C@H](C)NC(=O)[C@@H](N)CCC(=O)O)C(=O)N[C@@H](Cc1ccccc1)C(=O)N[C@@H](CCC(N)=O)C(=O)N[C@@H](C)C(=O)O	·	0%	·	·	-6	10
COc1ccc(-c2nc(-c3ccccc3)c(NC(C)(C)C)o2)cc1	·	6%	·	·	·	·
SMILES	Pf growth 96h	Giardia FBPA inh	Pf growth 48h	NS1 inh	Shiga inhibitor	Cycloheximide cs
C=C(C)COc1ccc2c(CC)cc(=O)oc2c1	-20%	0%	36%	-13%	49	22*
O=c1nc(SCc2c(F)cccc2Cl)nc(-c2ccccc2)[nH]1	5%	7%	13%	-5%	-13	-2
Cc1ccc(OCCCCNC(C)(C)C)c([N+](=O)[O-])c1	3.7µM*	-18%	?	2%	-15	1
COc1ccc(/C=C2/N=C(SC)NC2=O)cc1OC	12%	-2%	3%	-5%	13	16*
CCCCN1C[C@H](Cc2ccccc2)[C@@H](CC(=O)Nc2ccccc2)C1=O	?	6%	45%	-14%	-2	-2
CC(=O)C1=C(O)C(=O)N(c2ccccn2)C1c1cccc(F)c1 (stereo unspecified)	35%	-12%	8%	3%	17	12
CC(=O)c1cccc(NC(=O)c2csc(-n3nc(C)cc3C(F)(F)F)n2)c1	?	0%	?	20%	-14	-5
Cc1ccc2oc3c(c(=O)c2c1)C(c1cccs1)N(CCCN(C)C)C3=O (stereo unspecified)	37%	-4%	?	?	48*	39*
CCn1c(COc2ccccc2)nnc1SCC(=O)NC1CC1	-12%	·	?	3%	-2	-1
CC(C)c1nc2sc3c(SCC(N)=O)ncnc3c2c2c1CCC2	10%	2%	4%	-7%	-2	-2
COc1cccc(C(=O)OCCN(C)C(C)(C)C)c1	8.3µM*	-5%	·	3%	-4	-6
COc1cccc(/C=N/NC(=O)CNC(=O)c2ccco2)c1O	22%	14%	-24%	1%	54	15*
COc1ccc(Cl)cc1NC(=O)CC(=O)Nc1cc(Cl)ccc1OC	8%	-1%	?	11%	8	7
Cc1cnc2c(C(=O)O)c(Cl)ccc2c1	·	-1%	·	·	4	-5
O=C(NCc1ccccn1)C1CCN(S(=O)(=O)c2ccccc2)CC1	12%	-2%	11%	8%	-15	-2
COc1ccc(-c2nnc(SCC(=O)NC(C)c3ccccc3)o2)cc1 (stereo unspecified)	10µM*	7%	1%	-17%	-6	-2
CCc1cc(=O)oc2c(CNCc3c(F)cccc3Cl)c(O)ccc12	?	-19%	9.3µM*	3%	11	-3
Cc1[nH]c2ccccc2c1/C=N/Nc1ccc(F)cc1F	?	-12%	?	1%	30*	31*

Bioassay records (PubChem BioAssay)
